Data from PubChem BioAssay.
Values without a mark were called inactive. Activity calls are given as the source filed them. Unless noted, no stated cut-off is given here; in the data, active means inhibition above about 30%; inactive means the rest.

biological target: Nuclear receptor coactivator 3 (Homo sapiens) (UniProt Q9Y6Q9); test: NCOA3 GAL4-fusion reporter inhibition – cell-based, luminescence, quadruplicate, confirmation (AID 588792;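 active means mean inhibition over 43.08%, the solvent-only control mean plus 3 SD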;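 further: 0% = DMSO treated cells and 100% = gossypol at 36 µM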); conditions: HEK293 GAL4-SRC3 luciferase reporter, at 3.6 µM, hits give high values
Sequence (Q9Y6Q9 whole entry, looked up, the tested form may be a part): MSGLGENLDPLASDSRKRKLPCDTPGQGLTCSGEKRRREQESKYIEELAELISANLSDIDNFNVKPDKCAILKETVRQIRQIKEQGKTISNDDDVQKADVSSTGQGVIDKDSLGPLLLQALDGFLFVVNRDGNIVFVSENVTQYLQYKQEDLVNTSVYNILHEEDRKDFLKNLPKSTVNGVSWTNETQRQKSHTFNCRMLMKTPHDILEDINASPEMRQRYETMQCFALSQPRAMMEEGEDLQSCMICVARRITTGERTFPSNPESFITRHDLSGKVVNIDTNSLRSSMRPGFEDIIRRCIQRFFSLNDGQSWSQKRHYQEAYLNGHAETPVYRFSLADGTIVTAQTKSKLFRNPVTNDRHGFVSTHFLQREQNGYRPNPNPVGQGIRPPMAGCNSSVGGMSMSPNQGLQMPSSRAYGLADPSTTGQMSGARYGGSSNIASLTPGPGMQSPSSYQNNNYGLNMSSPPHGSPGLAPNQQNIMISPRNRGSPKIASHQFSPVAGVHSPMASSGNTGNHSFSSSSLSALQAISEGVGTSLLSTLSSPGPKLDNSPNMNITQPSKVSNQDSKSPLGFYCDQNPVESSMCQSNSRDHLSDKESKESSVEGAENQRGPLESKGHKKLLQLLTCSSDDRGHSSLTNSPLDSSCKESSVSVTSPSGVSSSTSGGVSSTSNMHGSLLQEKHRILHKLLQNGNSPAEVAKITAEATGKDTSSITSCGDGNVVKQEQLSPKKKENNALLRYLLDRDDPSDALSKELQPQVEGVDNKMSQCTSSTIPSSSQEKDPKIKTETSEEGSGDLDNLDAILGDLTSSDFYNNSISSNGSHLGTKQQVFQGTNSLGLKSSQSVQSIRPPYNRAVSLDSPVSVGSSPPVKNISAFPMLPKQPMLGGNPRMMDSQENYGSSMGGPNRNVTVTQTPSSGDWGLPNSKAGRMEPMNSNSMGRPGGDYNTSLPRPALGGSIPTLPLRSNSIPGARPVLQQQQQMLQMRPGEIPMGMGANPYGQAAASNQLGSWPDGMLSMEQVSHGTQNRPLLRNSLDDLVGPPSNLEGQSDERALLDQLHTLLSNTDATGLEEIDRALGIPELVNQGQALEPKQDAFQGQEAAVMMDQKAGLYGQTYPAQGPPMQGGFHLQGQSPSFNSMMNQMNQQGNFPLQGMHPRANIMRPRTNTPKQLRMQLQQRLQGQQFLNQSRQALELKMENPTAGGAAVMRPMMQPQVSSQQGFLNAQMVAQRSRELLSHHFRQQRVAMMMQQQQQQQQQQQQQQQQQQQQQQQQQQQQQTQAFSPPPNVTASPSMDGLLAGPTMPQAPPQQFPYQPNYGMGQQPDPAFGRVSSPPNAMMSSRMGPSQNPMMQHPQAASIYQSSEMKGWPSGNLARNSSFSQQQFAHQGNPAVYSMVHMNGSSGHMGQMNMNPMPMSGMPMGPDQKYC

Row | Compound | inhibition
1 | Cc1cc(Br)ccc1NC(=O)c1cnc(N2CCN(c3ccccn3)CC2)c2ccccc12 | 15.6%
2 | COc1cccc(/C=N/Nc2cc(-n3nc(C)cc3-c3ccccc3)ncn2)c1O | 28.9%
3 | O=C(CCl)Nc1cccc(-c2cnc3ccccc3n2)c1 | 33.5%
4 | O=C(Nc1ccccc1C(=O)Nc1nnc(C(F)(F)F)s1)c1ccccc1Cl | 12.3%
5 | COc1ccccc1N1CCN(C(=O)CSc2nnc3n2C(C)(C)Cc2ccccc2-3)CC1 | -10.1%
6 | CC(C)CN=C(NS(=O)(=O)c1ccccc1)C(Cl)(Cl)Cl | 24.3%
7 | Cc1ccc2c(c1)c(C)cc[n+]2Cc1ccccc1 | 10.7%
8 | CN1CCCC(n2nc(Cc3ccc(Cl)cc3)c3ccccc3c2=O)CC1 (stereo not given) | 10.3%
9 | Cc1ccc(C)c(N2CCN(C(=O)C34CC5CC(C3)CC(n3nnc(C)n3)(C5)C4)CC2)c1 | 3.92%
10 | Nc1ccccc1SCC(=O)Nc1nc(-c2ccccc2)cs1 | 25%
11 | COc1ccc(OCc2nn3c(-c4ccco4)nnc3s2)cc1 | -8.03%
12 | CCc1cccc(CC)c1C(OC(C)=O)c1cccnc1 (stereo not given) | -15.7%
13 | Cc1cccc(N2CCN(C(=O)C3CCN(c4ncnc5c4nc4n5CCCCC4)CC3)CC2)c1C | -4.11%
14 | COc1ccc([N+](=O)[O-])cc1NC(=O)Nc1cccc(Cl)c1 | 19.4%
15 | COc1cc2c(C#N)c(N3CCOCC3)nc(N)c2c(N)n1 | -5.11%
16 | CCOC(=O)c1c(C)[nH]c2c1-c1ccccc1C(=O)C2=O | 95.1% (active)
17 | CN(C)S(=O)(=O)c1ccc(N2CCN(S(=O)(=O)c3ccc(F)cc3)CC2)c(Cl)c1 | 41.9%
18 | Cc1[nH]c2ccccc2c1C(=O)CN1C(=O)NC2(CC(C)CC(C)(C)C2)C1=O (stereo not given) | 11.9%
19 | Cc1cccc(NC(=O)c2cnn(C)c2)c1C | -2.28%
20 | CCOc1ccc(CNC(=O)C2Cc3cc(S(=O)(=O)N4CCCC4)ccc3N2C(C)=O)cc1 (stereo not given) | 4.56%

Row | Compound | inhibition
21 | CCOC(=O)/C(C#N)=C/c1cc(C)n(-c2ccccc2)c1C | 18.5%
22 | COC(=O)c1ccc(S(=O)(=O)NCc2ccc(S(N)(=O)=O)cc2)o1 | -5.84%
23 | O=C(N/N=C/c1ccc(O)cc1O)c1ccc(NC(=O)C2CCCCC2)cc1 | 9.15%
24 | CCOc1cccc(/C=N/NC(=O)c2cc(-c3cccn3C)n[nH]2)c1O | 26%
25 | O=C(N/N=C/c1cc(Cl)ccc1O)c1cccnc1 | 15.7%
26 | CC(C)C[C@H](NC(=O)c1[nH]cnc1C(=O)N[C@@H](Cc1ccccc1)C(=O)OC(C)(C)C)C(=O)OC(C)(C)C | 13.6%
27 | Cc1ccc(C(=O)N/N=C/c2ccc(-c3cccc(C(F)(F)F)c3)o2)cn1 | 6.91%
28 | COc1cccc(C(=O)CC(=O)C(=O)Nc2cccc([N+](=O)[O-])c2C)c1 | -3.08%
29 | O=C(NCC1CCCO1)c1cccc2c1C(=O)c1ccc(N3CCC(Cc4ccccc4)CC3)cc1S2(=O)=O (stereo not given) | -2.13%
30 | O=C(N/N=C/c1ccccc1O)c1ccncc1 | 14.8%
31 | C=CCn1c(NCCc2ccccc2)nc2c1c(=O)n(C)c(=O)n2C | 4.32%
32 | O=C1C=CC(=O)N1CCNc1ncc(C(F)(F)F)cc1Cl | 7.05%
33 | COc1ccc(CCNC(=O)C2CCCN(S(C)(=O)=O)C2)cc1OC (stereo not given) | -14%
34 | Cc1oc(S(=O)(=O)N(C)C)cc1C(=O)Nc1ccc(Cl)cc1 | -1.4%
35 | COc1ccc(-c2cc(C(=O)N3CCN(c4ncccn4)CC3)c3ccccc3n2)c(OC)c1 | 0.79%
36 | FC(F)(F)c1cccc(Nc2cc(-c3ccccc3)nc3ncnn23)c1 | -2.25%
37 | COCC(C)n1c(SCC(=O)NC(=O)Cc2ccccc2)nc2ccccc2c1=O (stereo not given) | 19.1%
38 | Cc1ccc(S(=O)(=O)NCC(=O)N(c2ccccc2)C(C(=O)NCc2ccccc2)c2ccco2)cc1 (stereo not given) | -2.76%
39 | CCn1cc(C(=O)NCc2ccco2)c(=O)c2cc(S(=O)(=O)N3CCCCCC3)ccc21 | 20%
40 | O=C1OCCC1Sc1nnc(-c2ccc(Cl)cc2Cl)o1 (stereo not given) | 0.88%

tested on: transactivating tegument protein VP16 (Human herpesvirus 1), Gal4-VP16 luciferase reporter; test: repression of VP16-driven luciferase reporter – cell-based, luminescence, high throughput, counter-screen for SRC3 inhibitor project (AID 588794); conditions: mammalian cells, at 3.6 µM, hits give high values

Row | Compound | inhibition
41 | Cc1cc(Br)ccc1NC(=O)c1cnc(N2CCN(c3ccccn3)CC2)c2ccccc12 | 15.2%
42 | COc1cccc(/C=N/Nc2cc(-n3nc(C)cc3-c3ccccc3)ncn2)c1O | -9.27%
43 | O=C(CCl)Nc1cccc(-c2cnc3ccccc3n2)c1 | 13.8%
44 | O=C(Nc1ccccc1C(=O)Nc1nnc(C(F)(F)F)s1)c1ccccc1Cl | 11%
45 | COc1ccccc1N1CCN(C(=O)CSc2nnc3n2C(C)(C)Cc2ccccc2-3)CC1 | 27.2%
46 | CC(C)CN=C(NS(=O)(=O)c1ccccc1)C(Cl)(Cl)Cl | 16.1%
47 | Cc1ccc2c(c1)c(C)cc[n+]2Cc1ccccc1 | 4.92%
48 | CN1CCCC(n2nc(Cc3ccc(Cl)cc3)c3ccccc3c2=O)CC1 (stereo not given) | 2.25%
49 | Cc1ccc(C)c(N2CCN(C(=O)C34CC5CC(C3)CC(n3nnc(C)n3)(C5)C4)CC2)c1 | 29.6% (active)
50 | Nc1ccccc1SCC(=O)Nc1nc(-c2ccccc2)cs1 | 48.4% (active)
51 | COc1ccc(OCc2nn3c(-c4ccco4)nnc3s2)cc1 | -4.08%
52 | CCc1cccc(CC)c1C(OC(C)=O)c1cccnc1 (stereo not given) | -7.1%
53 | Cc1cccc(N2CCN(C(=O)C3CCN(c4ncnc5c4nc4n5CCCCC4)CC3)CC2)c1C | 11.5%
54 | COc1ccc([N+](=O)[O-])cc1NC(=O)Nc1cccc(Cl)c1 | 15.4%
55 | COc1cc2c(C#N)c(N3CCOCC3)nc(N)c2c(N)n1 | 0.07%
56 | CCOC(=O)c1c(C)[nH]c2c1-c1ccccc1C(=O)C2=O | 91.5% (active)
57 | CN(C)S(=O)(=O)c1ccc(N2CCN(S(=O)(=O)c3ccc(F)cc3)CC2)c(Cl)c1 | 28.5%
58 | Cc1[nH]c2ccccc2c1C(=O)CN1C(=O)NC2(CC(C)CC(C)(C)C2)C1=O (stereo not given) | -5.15%
59 | Cc1cccc(NC(=O)c2cnn(C)c2)c1C | -8.45%
60 | CCOc1ccc(CNC(=O)C2Cc3cc(S(=O)(=O)N4CCCC4)ccc3N2C(C)=O)cc1 (stereo not given) | 8.25%

Row | Compound | inhibition
61 | CCOC(=O)/C(C#N)=C/c1cc(C)n(-c2ccccc2)c1C | 18.2%
62 | COC(=O)c1ccc(S(=O)(=O)NCc2ccc(S(N)(=O)=O)cc2)o1 | -6.55%
63 | O=C(N/N=C/c1ccc(O)cc1O)c1ccc(NC(=O)C2CCCCC2)cc1 | 10.4%
64 | CCOc1cccc(/C=N/NC(=O)c2cc(-c3cccn3C)n[nH]2)c1O | 40% (active)
65 | O=C(N/N=C/c1cc(Cl)ccc1O)c1cccnc1 | 41.4% (active)
66 | CC(C)C[C@H](NC(=O)c1[nH]cnc1C(=O)N[C@@H](Cc1ccccc1)C(=O)OC(C)(C)C)C(=O)OC(C)(C)C | 2.92%
67 | Cc1ccc(C(=O)N/N=C/c2ccc(-c3cccc(C(F)(F)F)c3)o2)cn1 | 4.45%
68 | COc1cccc(C(=O)CC(=O)C(=O)Nc2cccc([N+](=O)[O-])c2C)c1 | -1.84%
69 | O=C(NCC1CCCO1)c1cccc2c1C(=O)c1ccc(N3CCC(Cc4ccccc4)CC3)cc1S2(=O)=O (stereo not given) | 10.6%
70 | O=C(N/N=C/c1ccccc1O)c1ccncc1 | 13.7%
71 | C=CCn1c(NCCc2ccccc2)nc2c1c(=O)n(C)c(=O)n2C | 28.1%
72 | O=C1C=CC(=O)N1CCNc1ncc(C(F)(F)F)cc1Cl | -14.1%
73 | COc1ccc(CCNC(=O)C2CCCN(S(C)(=O)=O)C2)cc1OC (stereo not given) | -3.27%
74 | Cc1oc(S(=O)(=O)N(C)C)cc1C(=O)Nc1ccc(Cl)cc1 | 8.66%
75 | COc1ccc(-c2cc(C(=O)N3CCN(c4ncccn4)CC3)c3ccccc3n2)c(OC)c1 | -9.7%
76 | FC(F)(F)c1cccc(Nc2cc(-c3ccccc3)nc3ncnn23)c1 | -0.93%
77 | COCC(C)n1c(SCC(=O)NC(=O)Cc2ccccc2)nc2ccccc2c1=O (stereo not given) | -4.14%
78 | Cc1ccc(S(=O)(=O)NCC(=O)N(c2ccccc2)C(C(=O)NCc2ccccc2)c2ccco2)cc1 (stereo not given) | 4.99%
79 | CCn1cc(C(=O)NCc2ccco2)c(=O)c2cc(S(=O)(=O)N3CCCCCC3)ccc21 | 23.5%
80 | O=C1OCCC1Sc1nnc(-c2ccc(Cl)cc2Cl)o1 (stereo not given) | 1.16%
